The sample as a whole holds a higher share of hits than the screen did.
Pf Dd2 inh: qHTS Primary assay for Inhibitors of Plasmodium falciparum Dd2 growth in vitro. P. falciparum Dd2 growth, SYBR Green, 72 h. Potency, µM (top dose mostly 28.9 µM), without a hit: at the highest dose activity, negative = inhibition, usual class: inhibitors. actives 4.3% (n = 120,000). AID 1347417, 2020; active means well fitted inhibition curve with a large enough effect;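 further: plate controls were DMSO vehicle for no effect and reference drug for full effect; nearly all actives have a fitted effect of over 65% in size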
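Infected erythrocytes (Dd2, 0.3% parasitemia, 2.5% hematocrit final) are added to compound in RPMI-1640/Albumax II medium, grown 72 h at 37C in low oxygen, then lysed with saponin/Triton-X containing SYBR Green and read by fluorescence.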
* = called active by the depositor; i = inactive; [ ] = remark or other dose. Potency means the concentration at half of the fitted maximal effect.

SMILES	Pf Dd2 inh
Cc1cc(C(=O)NC2CCN(C(=O)N3CC4CC(C3)[C@H]3CCCC(=O)N3C4)CC2)nn1C (some centres undefined)	10%
COCCNC(=O)[C@H]1C[C@H](Oc2ccccc2)CN1S(=O)(=O)c1cccc(OC)c1	-8%
CCN1CCN(C(c2ccccc2Cl)c2c(O)cc(C)n(Cc3ccco3)c2=O)CC1 (centres undefined)	10%
N#Cc1cccc(CN2CCOCCNC(=O)CC2)c1	-15%
CN(C)[C@@H]1CNCC[C@@H]1CO	27%
CCc1noc(-c2cn(C3CCN(C(=O)c4ccc5c(c4)OCO5)C3)nn2)n1 (centres undefined)	i
O=C(CCc1nnn2c1CNCC2)NC1CC1	-6%
COc1ccc(OC)c(NC(=O)C2Cn3cccc3C(=O)N2C)c1 (centres undefined)	i
Cc1noc(C)c1-c1cc(-c2cccc(N3CCOCC3)c2)cn2cncc12	6.3µM*
COc1ccc(Cl)cc1NC(=O)CCC1CCCN(Cc2ccc(C)s2)C1 (centres undefined)	13µM*
Cc1cc(-c2ccc(C)c(S(=O)(=O)NCc3cccc(Br)c3)c2)on1	20%
COc1cccc(NC(=O)Nc2cccc(-c3cn4cccnc4n3)c2)c1	i
CC1=C[C@@H](CNS(=O)(=O)c2ccccc2)[C@H](C(C)C)C[C@H]1CC(=O)NCc1ccc(C#N)cc1	4.5µM*
Cc1nn(C)c(C)c1CCC(=O)N1CCN(C(=O)N2CC3CC(C2)[C@H]2CCCC(=O)N2C3)CC1 (some centres undefined)	-10%
COC(=O)c1ccccc1NC(=O)O[C@@H]1CO[C@H]2[C@@H]1OC[C@@H]2Nc1nccc(-c2ccc(N(C)C)cc2)n1	5µM*
Cc1ccc(S(=O)(=O)c2nnn3c2nc(NCc2ccccc2)c2sccc23)cc1	i
COCc1noc([C@@H]2CC(F)(F)CN2C(=O)Cc2ccc(F)cc2)n1	23%
CCN(CC)Cc1nc(C2(O)CCN(CC3CC3)CC2)cs1	-22%[44.1 µM]
CCCCn1cc(S(=O)(=O)c2ccc(C)c(C)c2)c(=O)c2cc(F)c(N(CC)CC)cc21	13µM*
Cn1nc(OC(C)(C)C(=O)NCCOc2ccccc2)c2cc(CN3CCCC3)ccc21	-7%[44.1 µM]
CN(C)c1ccc(NC(=O)Cn2c(SCc3ccc(F)cc3)nc3ccncc32)cc1	i
Cc1ccccc1NC(=O)CSc1nc2ccc(NC(=O)c3cccs3)cc2s1	i
CC(C)c1noc(-c2cccn3c(CNC(=O)c4ccc(Cl)cc4)nnc23)n1	i
CCOc1cccc(CN2CCc3nc(N4CCN(C)CC4)[nH]c(=O)c3CC2)c1	26%[5.79 µM]
CCOc1ccc(C(=O)c2cn(CC(=O)Nc3ccc(Cl)cc3)c3cc4c(cc3c2=O)OCO4)cc1	-9%
SMILES	Pf Dd2 inh
CCOc1ccc(C(=O)Nc2onc3c2CCCC3)cc1	24%
CN(C)C(=O)c1n[nH]c2c1CN(C(=O)c1ccc(Br)cc1)CC2	i
COc1ccc(OCC(=O)NC2CCN(c3cc(-c4ccccc4)[nH]n3)CC2)cc1	i
O=C([C@@H]1C[C@H](F)CN1S(=O)(=O)c1ccc(F)cc1)N1CCc2ccccc2C1	-3%
Cn1c(C(=O)N[C@@H]2COCC[C@H]2Oc2ccc(C#N)cc2)cc(=O)n(C)c1=O	-1%
COc1ccc(C(=O)N2CCCC(O)(CN3CCCC3)C2)c(OC)c1 (centres undefined)	-8%
Cn1nc(-c2ccccc2F)c2cc(C(=O)Nc3cc(F)ccc3F)sc21	25%
Cc1ccc2nc(C3CCN(Cc4cccs4)CC3)[nH]c(=O)c2c1	-1%[44.1 µM]
COc1ccc(CN2Cc3cc(NC(=O)c4ccc(Cl)cc4)ccc3OC(C)C2=O)c(OC)c1 (centres undefined)	i
CCNC(=O)N1CCCC1c1noc(COc2ccc(F)cc2)n1 (centres undefined)	-8%
O=c1ccc(-c2cc(-c3cccc(N4CCOCC4)c3)cn3cncc23)c[nH]1	7.9µM*
CCC1COCCN1Cc1cn(-c2ccccc2)nc1-c1ccc(OC)cc1F (centres undefined)	13µM*
COc1ccc(-c2cc3ccc(O)c(CN4CCCCC4C)c3oc2=O)cc1OC (centres undefined)	7.1µM*
CCN(CC)C(=O)CCc1c(C)nn(-c2ccc(F)cc2)c1Oc1ccccc1F	i
COC(=O)NC1CCN(c2nc3ncccc3o2)CC1	-1%[44.1 µM]
COc1ccc(N2CCN(C(=O)Cn3c(-c4cccc(Cl)c4)nc(C)c(CCO)c3=O)CC2)cc1	i
CCN(CC)c1cc2c(cc1F)c(=O)c(S(=O)(=O)c1ccc(OC)cc1)cn2Cc1ccccc1	13µM*
CCC1(O)CCC12CCN(C(=O)c1ccncc1)CC2 (centres undefined)	-20%
CCOC(=O)c1ccc(NC(=O)N2Cc3[nH]cnc3C[C@H]2c2nc(-c3ccc(C)cc3)no2)cc1	-8%

Screening results: PubChem BioAssay, National Center for Advancing Translational Sciences (NCATS)
